Assay outcomes (PubChem)
Shown are actives, neighbours in structure and some others; about 12% of the full set was active somewhere.
G9a inh – blocks human histone lysine methyltransferase G9a. Q96KQ7. G9a H3K9 monomethylation, AlphaScreen, 2 h. Potency, µM (titrated, usually from 102 µM), for the others: top-dose activity, negative = inhibition, most hits filed as inhibitors. 8.8% of 350,000 active. AID 504332; also: % is scaled to controls: 0 for no effect and ±100 for the full control effect; nearly all actives have a fitted effect of over 75% in size
Target sequence (Q96KQ7 913-1193 limits assumed): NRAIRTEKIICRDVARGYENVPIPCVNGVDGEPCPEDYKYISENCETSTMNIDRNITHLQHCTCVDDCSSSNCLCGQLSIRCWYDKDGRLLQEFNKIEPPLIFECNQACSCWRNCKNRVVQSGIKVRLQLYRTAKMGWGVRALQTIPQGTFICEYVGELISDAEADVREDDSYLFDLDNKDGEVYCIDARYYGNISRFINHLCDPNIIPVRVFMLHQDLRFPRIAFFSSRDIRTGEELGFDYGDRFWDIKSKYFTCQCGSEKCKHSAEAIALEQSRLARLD
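G9a (20 nM) was preincubated 15 min with compound, then reacted 2 h at room temperature with 500 nM biotin-H3K9 peptide and 20 µM SAM. Monomethyl-H3K9 detected by AlphaScreen using anti-H3K9me1 antibody.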
HP1b binding inh – HP1-beta chromodomain-methylated histone interaction inhibition | P83916 | AlphaScreen HP1-beta / biotin-H3K9me3 peptide binding | Potency, µM (doses to about 114 µM), without a hit: top-dose activity change, negative = inhibition, most hits filed as inhibitors | 0.56% of 390,000 active | AID 540317; also: nearly all actives have a fitted effect of over 70% in size
Target sequence (P83916 whole entry, looked up): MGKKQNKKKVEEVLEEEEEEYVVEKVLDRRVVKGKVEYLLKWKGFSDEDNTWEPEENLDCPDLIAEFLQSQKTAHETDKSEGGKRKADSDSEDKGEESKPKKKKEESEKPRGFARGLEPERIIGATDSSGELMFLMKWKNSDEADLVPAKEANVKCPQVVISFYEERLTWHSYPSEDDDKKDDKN
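Compound inhibition of the preformed complex between 50 nM HP1-beta and 50 nM biotinylated H3K9me3 peptide was read by AlphaScreen. Buffer was PBS pH 7.4 with 0.01% Tween-20. Incubations ran 30 min at room temperature, with 10 ug/mL donor/acceptor beads.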
Sfp PPTase inh – Sfp phosphopantetheinyl transferase inhibition. 3.5% of 310,000 active. AID 1490. Biochemical Sfp PPTase activity, qHTS. Q9F4F7. Potency, µM, without a hit: largest response in the series, negative = inhibition, most hits filed as inhibitors;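 also: the enzyme is Sfp with the accession as filed and its product quenches rhodamine fluorescence; 0% = enzyme reaction without inhibitor and -100% = no enzyme wells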
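Fluorescence-quenching assay: 15 nM Sfp-PPTase preincubated 15 min at room temperature with compound, then 5 uM rhodamine-CoA and 12.5 uM BHQ-2-labelled YbbR peptide added. Fluorescence (ex 525/em 598 nm) read at start and after 30 min; difference gives rate.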
L3MBTL1 inh – L3MBTL1 (human) inhibition; 0.66% of 230,000 active; AlphaScreen L3MBTL1–H3K9me1 peptide binding; Potency, µM (highest dose often 57.1 µM), for inactives: top-dose activity, negative = inhibition, hits mostly inhibitors; Q9Y468; also: % is scaled to controls: 0 for no effect and ±100 for the full control effect; nearly all actives have a fitted effect of over 60% in size
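Read-out is AlphaScreen signal from streptavidin donor and nickel chelate acceptor beads (10 ug/mL final each) bridging L3MBTL1 (50 nM) and biotinylated K9-monomethylated H3(1-15) peptide (75 nM), after 30 min compound exposure at room temperature.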
JMJD2A Tudor inh – blocks the human JMJD2A Tudor domain. AID 504339. 4.4% of 390,000 active. Potency, µM (series often up to 114 µM), without a hit: at the top dose activity change, negative = inhibition, usual class: inhibitors. O75164. AlphaScreen JMJD2A-Tudor / H3K4me3 peptide binding; also: % is scaled to controls: 0 for no effect and ±100 for the full control effect; nearly all actives have a fitted effect of over 50% in size
BAZ2B block – inhibitors of human BAZ2B bromodomain | AlphaScreen BAZ2B-H3K14Ac peptide displacement | Potency, µM (highest dose often 114 µM), inactives show at the top dose activity change, negative = inhibition, usual class: inhibitors | 4.4% of 360,000 active; also: % is scaled to controls: 0 for no effect and ±100 for the full control effect; nearly all actives have a fitted effect of over 60% in size
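AlphaScreen luminescence quantifies BAZ2B engagement of H3K14Ac peptide; the protein and biotinylated peptide are both at 50 nM final, buffer PBS pH 7.4 with 0.01% Tween-20, all steps at room temperature.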
Starred values were filed as active, the others as inactive; ! = not confirmed by another sample; [ ] = remark or other dose. Calls follow the shape of the dose curve; as a rule, active = well fitted curve in the direction sought with a large enough effect; inconclusive = small, poorly fitted or top-dose-only effect, or another doubt; inactive = no such curve, though single readings can be large; an effect the other way counts as inactive or inconclusive. Potency is read from the fitted curve at half-maximal effect.

`O=C1NC(c2ccccc2)=C(c2ccc3ccccc3n2)C(c2ccncc2)N1` (stereo not drawn) gave G9a inh 50µM*, HP1b binding inh 8%, Sfp PPTase inh 14%, L3MBTL1 inh 1%, JMJD2A Tudor inh -23% and BAZ2B block 1%.
`COc1ccc(-n2c(SCc3ccccn3)nc3c(c2=O)SCC3)cc1OC` gave G9a inh -42%, HP1b binding inh 8%, Sfp PPTase inh -2% and JMJD2A Tudor inh -18%.
Screening NN1C(=O)/C(=C2/Sc3ccccc3N2CCCS(=O)(=O)O)SC1=S returned G9a inh 40µM*, HP1b binding inh -23%, Sfp PPTase inh -16%, L3MBTL1 inh -30%, JMJD2A Tudor inh inconclusive and BAZ2B block 79µM*.
For COc1ccc(S(=O)(=O)N2CCOC23CCN(S(=O)(=O)c2ccccc2)CC3)cc1 the results were G9a inh -35%, HP1b binding inh 57%, L3MBTL1 inh 0%, JMJD2A Tudor inh -8% and BAZ2B block -26%.
`O=C(N/C(=C/c1ccco1)C(=O)N1CCCC1)c1cccs1` gave G9a inh -5%[2.33 µM], HP1b binding inh 18%, Sfp PPTase inh 32µM*, L3MBTL1 inh -3%, JMJD2A Tudor inh -5% and BAZ2B block inconclusive.
N#C/C(C(=O)NCc1ccco1)=C1/SC(Cc2ccc(Cl)cc2)C(=O)N1c1ccccc1 (stereo not drawn) was read as G9a inh -16%[59 µM], HP1b binding inh -6%, Sfp PPTase inh 40µM*, L3MBTL1 inh 13%, JMJD2A Tudor inh -21% and BAZ2B block 11%.
For Cc1ccc(C(=O)c2oc3ccccc3c2NC(=O)c2cc(=O)c3cc(C)ccc3o2)cc1 the results were G9a inh -22%[59 µM], HP1b binding inh 32%, JMJD2A Tudor inh -8% and BAZ2B block 0%.
Screening NC(N)=NC(=O)c1nc(Cl)c(N2CCCCCC2)nc1N returned G9a inh 50µM*!, HP1b binding inh -18%, Sfp PPTase inh 23%, L3MBTL1 inh -11%, JMJD2A Tudor inh inconclusive and BAZ2B block inconclusive.
`CCN(CC)C(=O)c1sc2nc(-c3ccc(OC)cc3)cn2c1C` gave G9a inh inconclusive, HP1b binding inh -4%, Sfp PPTase inh -3%, L3MBTL1 inh -9%, JMJD2A Tudor inh -19% and BAZ2B block -39%.
COc1ccc(C)cc1NC(=O)CN1CCN(C/C=C/c2ccccc2)CC1 was read as G9a inh inconclusive, HP1b binding inh 2%, Sfp PPTase inh 89µM*, JMJD2A Tudor inh inconclusive and BAZ2B block 5%.
Screening Cc1c2ccccc2nc2ccccc12 returned HP1b binding inh 20% and JMJD2A Tudor inh -18%.
Screening COc1cccc(-c2csc(NC(C)=O)n2)c1 returned G9a inh 10µM*, HP1b binding inh -11%, Sfp PPTase inh -13%, L3MBTL1 inh -3%, JMJD2A Tudor inh -8% and BAZ2B block 5%.
Screening Cc1cc2ccccc2n1CCNC(=O)C1CCCC1 returned G9a inh -11%, HP1b binding inh 12%, Sfp PPTase inh 14%, L3MBTL1 inh -1%, JMJD2A Tudor inh -20% and BAZ2B block -21%.
CCOC(=O)N1CCN(C(=S)NC(=O)c2ccc(F)cc2)CC1 was read as G9a inh 28µM*, HP1b binding inh 2%, Sfp PPTase inh 2%, L3MBTL1 inh 2%, JMJD2A Tudor inh -17% and BAZ2B block inconclusive.
`Cc1nn(-c2ccc(N3CCCC3)nn2)c(C)c1CCC(=O)NCc1ccc(F)cc1` gave G9a inh 0%[59 µM], HP1b binding inh 75%, JMJD2A Tudor inh -8% and BAZ2B block 79µM*.
Screening COC(=O)c1[nH]c2ccc(F)cc2c1NC(=O)Nc1ccc(OC)cc1 returned G9a inh 22%[2.33 µM], HP1b binding inh 15%, Sfp PPTase inh -11%, L3MBTL1 inh -4%, JMJD2A Tudor inh 9% and BAZ2B block 8%.
For O=C(O)C(Cc1ccccc1)N1C(=O)c2c(Cl)c(Cl)c(Cl)c(Cl)c2C1=O (stereo not drawn) the results were HP1b binding inh -4% and JMJD2A Tudor inh 89µM*.
`O=C(O)c1cccc(N/N=C(\N=Nc2ccccc2)c2ccccc2)c1` gave G9a inh inconclusive, HP1b binding inh 35µM*, L3MBTL1 inh inconclusive, JMJD2A Tudor inh 40µM* and BAZ2B block 14µM*.
Screening CN(C)c1ccc(CNn2cnnc2SCc2ccc(F)cc2)cc1 returned G9a inh inconclusive, HP1b binding inh -6%, Sfp PPTase inh -3%, JMJD2A Tudor inh inconclusive and BAZ2B block 45µM*.
`COc1ccc(OC)c(CCNC(=O)Cn2sc3nc(C)cc(C)c3c2=O)c1` gave G9a inh 1µM*, Sfp PPTase inh 1.4µM* and BAZ2B block 50µM*.
For COc1ccc(/C(C)=N/Nc2ccc(F)cc2F)c(O)c1 the results were G9a inh 2.5µM*, HP1b binding inh 26%, Sfp PPTase inh 7%, L3MBTL1 inh 24%, JMJD2A Tudor inh -14% and BAZ2B block -16%.
Screening O=C(O)/C(=C\c1ccco1)NC(=O)c1ccc(Br)o1 returned HP1b binding inh 10% and JMJD2A Tudor inh inconclusive.
COC(=O)[C@@H]1C[C@@]2(O)[C@@H](O)[C@@H](O)[C@@H](O)C[C@H]2N1CC1CC1 was read as Sfp PPTase inh 31%.
Cc1ccc(NC(=O)C(=O)NNC(=O)c2cccs2)cc1 was read as G9a inh 4µM*, HP1b binding inh 38%, Sfp PPTase inh 16%, L3MBTL1 inh 15%, JMJD2A Tudor inh -9% and BAZ2B block -24%.
For COc1ccc(N2Cc3ccccc3C2=NC(=O)c2ccc(C)cc2)cc1OC the results were G9a inh 45µM*, HP1b binding inh 12%, Sfp PPTase inh 4%, L3MBTL1 inh -11%, JMJD2A Tudor inh inconclusive and BAZ2B block -38%.
For Nc1ncnc2c1ncn2[C@@H]1O[C@H](CNC(=O)[C@@H](N)Cc2ccc(C(F)(F)F)cc2)[C@@H](O)[C@H]1O the results were HP1b binding inh 22%, L3MBTL1 inh 15% and JMJD2A Tudor inh -13%.
